Measurements published in the supplement of paper PMC10849652.
About 7,900 targets were measured; listed, in parts, are those with a hit and a random draw of the rest. About 0.6% of all pairs of compound and target were hits.

Experiments:
Test in all cases: log2 fold change, soluble protein after heating vs DMSO (PISA); higher = thermal stabilisation; K562 cells, 10 uM, 30 min; active = over 0.2 and 3.5 SD of the protein, either way, in both replicates (recomputed)
bafetinib = compound: Cc1ccc(NC(=O)c2ccc(CN3CC[C@H](N(C)C)C3)c(C(F)(F)F)c2)cc1Nc1nccc(-c2cncnc2)n1 [bafetinib]
Outline: (§1)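 K562 cells at 2×10^6 cells/mL were treated for 30 min with 10 μM compound, and aliquots were heated for 3 min over 48°C-58°C before pooling. Extraction used PBS with 0.5% NP-40 at 4°C, and soluble protein was the supernatant after 21,000xg for 90 min, measured by TMTpro 16plex LC-MS/MS with channel sums equalised. Thermal stability values, relative to control samples and from duplicates, are log2 fold changes.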

[1] = compound: Cc1cccc(CC(=O)N2CCc3c2ccc(-c2cn(C)c4ncnc(N)c24)c3F)n1
Outline: as §1

nilotinib = compound: Cc1cn(-c2cc(NC(=O)c3ccc(C)c(Nc4nccc(-c5cccnc5)n4)c3)cc(C(F)(F)F)c2)cn1 [nilotinib]
Outline: as §1

[2] = compound: Cc1nc(Nc2n[nH]c3c2CN(C(=O)N[C@H](CN(C)C)c2ccccc2)C3(C)C)c2sccc2n1
Outline: as §1

dasatinib = compound: Cc1nc(Nc2ncc(C(=O)Nc3c(C)cccc3Cl)s2)cc(N2CCN(CCO)CC2)n1 [dasatinib]
Outline: as §1

[3] = compound: Cc1ncc(-c2ccnc(Nc3ccc(S(C)(=O)=O)cc3)n2)n1C(C)C
Outline: as §1

[4] = compound: Cn1cc(-c2ccc3c(c2)CCN3C(=O)Cc2cccc(C(F)(F)F)c2)c2c(N)ncnc21
Outline: as §1

[5] = compound: Cn1cc(-c2ccc3nnc(C(F)(F)c4ccc5ncccc5c4)n3n2)cn1
Outline: as §1

tipifarnib = compound: Cn1cncc1[C@@](N)(c1ccc(Cl)cc1)c1ccc2c(c1)c(-c1cccc(Cl)c1)cc(=O)n2C [tipifarnib]
Outline: as §1

mubritinib = compound: FC(F)(F)c1ccc(/C=C/c2nc(COc3ccc(CCCCn4ccnn4)cc3)co2)cc1 [mubritinib]
Outline: as §1

[6] = compound: NC(=O)Nc1cc(-c2cccc(F)c2)sc1C(=O)N[C@H]1CCCNC1
Outline: as §1

[7] = compound: NC(=O)c1cnc(N[C@@H]2CCCC[C@@H]2N)nc1Nc1cccc(-n2nccn2)c1
Outline: as §1

[8] = compound: NC1(c2ccc(-c3nc4ccn5c(=O)[nH]nc5c4cc3-c3ccccc3)cc2)CCC1
Outline: as §1

[9] = compound: NCC(=O)Nc1ccc(-n2nc(C(F)(F)F)cc2-c2ccc3c(ccc4ccccc43)c2)cc1
Outline: as §1

entinostat = compound: Nc1ccccc1NC(=O)c1ccc(CNC(=O)OCc2cccnc2)cc1 [entinostat]
Outline: as §1

vorinostat = compound: O=C(CCCCCCC(=O)Nc1ccccc1)NO [vorinostat]
Outline: as §1

citarinostat = compound: O=C(CCCCCCNC(=O)c1cnc(N(c2ccccc2)c2ccccc2Cl)nc1)NO [citarinostat]
Outline: as §1

silmitasertib = compound: O=C(O)c1ccc2c(c1)nc(Nc1cccc(Cl)c1)c1ccncc12 [silmitasertib]
Outline: as §1

[10] = compound: O=C1NC(=O)C(c2cnc3ccccn23)=C1c1cn2c3c(cc(F)cc13)CN(C(=O)N1CCCCC1)CC2
Outline: as §1

[11] = compound: c1cc(OCCN2CCCCC2)cc(-c2n[nH]c3ccc(-c4nnc[nH]4)cc23)c1
Outline: as §1

Measured: log2 fold change

CLASP2 isoform 3 (UniProt O75122)
Chain of UniProt O75122 (O75122 whole entry, looked up): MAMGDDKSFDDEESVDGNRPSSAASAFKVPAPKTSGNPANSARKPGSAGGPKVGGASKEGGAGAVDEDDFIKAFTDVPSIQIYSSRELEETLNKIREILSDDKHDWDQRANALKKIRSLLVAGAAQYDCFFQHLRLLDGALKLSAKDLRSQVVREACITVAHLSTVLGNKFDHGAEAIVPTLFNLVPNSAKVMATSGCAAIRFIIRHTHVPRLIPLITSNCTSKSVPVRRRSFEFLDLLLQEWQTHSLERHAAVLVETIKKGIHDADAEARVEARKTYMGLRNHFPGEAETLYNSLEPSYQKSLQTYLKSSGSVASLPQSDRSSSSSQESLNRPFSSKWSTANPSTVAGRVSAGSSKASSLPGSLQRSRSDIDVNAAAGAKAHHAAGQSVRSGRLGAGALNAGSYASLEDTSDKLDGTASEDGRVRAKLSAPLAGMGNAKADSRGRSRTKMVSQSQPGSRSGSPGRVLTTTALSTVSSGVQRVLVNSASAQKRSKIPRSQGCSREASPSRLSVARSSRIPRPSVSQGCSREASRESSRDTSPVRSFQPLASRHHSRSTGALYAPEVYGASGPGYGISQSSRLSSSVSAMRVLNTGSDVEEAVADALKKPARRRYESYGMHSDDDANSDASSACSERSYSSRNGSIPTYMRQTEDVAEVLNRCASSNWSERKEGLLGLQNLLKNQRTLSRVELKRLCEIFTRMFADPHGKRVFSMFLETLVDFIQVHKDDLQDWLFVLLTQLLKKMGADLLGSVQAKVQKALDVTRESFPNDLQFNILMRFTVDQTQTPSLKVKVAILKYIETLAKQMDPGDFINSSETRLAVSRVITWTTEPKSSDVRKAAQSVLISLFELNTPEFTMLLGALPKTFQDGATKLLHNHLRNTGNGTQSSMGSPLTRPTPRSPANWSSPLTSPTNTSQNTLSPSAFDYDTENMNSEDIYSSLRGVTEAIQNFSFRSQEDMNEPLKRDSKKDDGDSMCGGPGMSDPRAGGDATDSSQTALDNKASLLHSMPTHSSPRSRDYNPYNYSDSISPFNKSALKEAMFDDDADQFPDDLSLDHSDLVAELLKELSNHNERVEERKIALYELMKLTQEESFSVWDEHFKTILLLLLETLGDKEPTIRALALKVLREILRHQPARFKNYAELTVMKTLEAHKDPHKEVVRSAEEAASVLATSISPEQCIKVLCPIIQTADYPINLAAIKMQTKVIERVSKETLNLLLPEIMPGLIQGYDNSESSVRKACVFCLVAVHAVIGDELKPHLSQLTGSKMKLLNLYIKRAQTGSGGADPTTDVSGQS
inactive: bafetinib 0.016 | [1] 0.058 | nilotinib -0.067 | dasatinib -0.175 | [3] -0.188 | [4] 0.013 | [5] 0.012 | tipifarnib -0.089 | mubritinib 0.022 | [6] 0.018 | [7] -0.018 | [8] -0.147 | [9] -0.036 | entinostat 0.02 | vorinostat 0.069 | citarinostat 0.09 | silmitasertib -0.033 | [10] -0.153 | [11] -0.055
active: [2] -0.279

CLPTM1L (UniProt Q96KA5)
inactive: bafetinib -0.186 | [1] 0.07 | nilotinib -0.103 | [2] 0.009 | dasatinib -0.045 | [3] -0.016 | [4] -0.042 | [5] 0.011 | tipifarnib -0.056 | mubritinib 0.02 | [6] -0.007 | [7] 0.007 | [8] -0.148 | [9] -0.019 | entinostat 0.025 | vorinostat 0.023 | citarinostat 0.044 | silmitasertib 0.02 | [10] -0.072 | [11] 0.002

CCDC9 (UniProt Q9Y3X0)
inactive: bafetinib -0.011 | [1] -0.032 | nilotinib 0.002 | [2] 0.117 | dasatinib 0.072 | [3] 0.028 | [4] -0.046 | [5] -0.05 | tipifarnib -0.004 | mubritinib -0.038 | [6] 0.021 | [7] 0.034 | [8] 0.121 | [9] 0.02 | entinostat -0.088 | vorinostat -0.051 | citarinostat -0.069 | silmitasertib -0.051 | [10] 0.021 | [11] -0.015

CPSF1 (UniProt Q10570)
inactive: bafetinib 0.026 | [1] -0.007 | nilotinib 0.065 | [2] -0.002 | dasatinib -0.037 | [3] -0.014 | [4] -0.077 | [5] -0.14 | tipifarnib 0.026 | mubritinib -0.007 | [6] 0.024 | [7] 0.069 | [8] 0.059 | [9] 0.006 | entinostat -0.023 | vorinostat 0.012 | citarinostat -0.025 | silmitasertib 0.052 | [10] 0.099 | [11] -0.139

CELF2 isoform 3 (UniProt O95319)
Chain of UniProt O95319 (O95319 whole entry, looked up): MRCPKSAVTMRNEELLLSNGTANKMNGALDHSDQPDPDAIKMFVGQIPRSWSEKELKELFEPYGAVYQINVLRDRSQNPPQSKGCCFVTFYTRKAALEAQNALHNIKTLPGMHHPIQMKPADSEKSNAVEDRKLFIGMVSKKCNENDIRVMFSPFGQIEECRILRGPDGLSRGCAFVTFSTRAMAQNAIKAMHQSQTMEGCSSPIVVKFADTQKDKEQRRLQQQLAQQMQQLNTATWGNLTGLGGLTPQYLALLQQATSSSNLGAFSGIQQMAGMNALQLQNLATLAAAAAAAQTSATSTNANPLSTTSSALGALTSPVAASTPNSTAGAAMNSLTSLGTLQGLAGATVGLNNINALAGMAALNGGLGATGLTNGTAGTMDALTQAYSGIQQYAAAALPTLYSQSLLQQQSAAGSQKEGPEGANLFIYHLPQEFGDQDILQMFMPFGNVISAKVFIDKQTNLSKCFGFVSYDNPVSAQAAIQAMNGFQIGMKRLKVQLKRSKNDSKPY
inactive: bafetinib 0.014 | [1] -0.005 | nilotinib -0.001 | [2] 0.013 | dasatinib -0.005 | [3] 0.079 | [4] -0.022 | [5] -0.059 | tipifarnib -0.062 | mubritinib -0.006 | [6] -0.047 | [7] 0.009 | [8] 0.017 | [9] -0.017 | entinostat -0.048 | vorinostat -0.044 | citarinostat 0 | silmitasertib 0.051 | [10] 0.102 | [11] -0.021

C9orf72 (UniProt Q96LT7)
inactive: bafetinib 0.029 | [1] -0.018 | nilotinib 0.031 | [2] 0.073 | dasatinib -0.004 | [3] 0.006 | [4] 0.085 | [5] -0.05 | tipifarnib 0.033 | mubritinib 0.021 | [6] 0.028 | [7] -0.041 | [8] -0.148 | [9] -0.009 | entinostat -0.011 | vorinostat 0.232 | silmitasertib -0.067 | [10] -0.011

CHCHD2 (UniProt Q9Y6H1)
Chain of UniProt Q9Y6H1 (Q9Y6H1 whole entry, looked up): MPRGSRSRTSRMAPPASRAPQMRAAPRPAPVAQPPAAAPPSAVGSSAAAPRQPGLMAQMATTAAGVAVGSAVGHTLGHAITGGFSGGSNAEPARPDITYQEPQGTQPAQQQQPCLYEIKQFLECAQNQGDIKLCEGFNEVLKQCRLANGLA
inactive: bafetinib -0.026 | [1] -0.002 | nilotinib 0.037 | [2] 0.029 | dasatinib 0.075 | [3] -0.086 | [4] 0.116 | [5] -0.02 | tipifarnib -0.06 | mubritinib 0.04 | [6] -0.039 | [7] -0.011 | [8] 0.022 | [9] 0.012 | entinostat -0.01 | vorinostat 0.005 | citarinostat 0.018 | silmitasertib 0.009 | [10] -0.13 | [11] -0.008

CCZ1 (UniProt P86791)
Chain of UniProt P86791 (P86791 whole entry, looked up): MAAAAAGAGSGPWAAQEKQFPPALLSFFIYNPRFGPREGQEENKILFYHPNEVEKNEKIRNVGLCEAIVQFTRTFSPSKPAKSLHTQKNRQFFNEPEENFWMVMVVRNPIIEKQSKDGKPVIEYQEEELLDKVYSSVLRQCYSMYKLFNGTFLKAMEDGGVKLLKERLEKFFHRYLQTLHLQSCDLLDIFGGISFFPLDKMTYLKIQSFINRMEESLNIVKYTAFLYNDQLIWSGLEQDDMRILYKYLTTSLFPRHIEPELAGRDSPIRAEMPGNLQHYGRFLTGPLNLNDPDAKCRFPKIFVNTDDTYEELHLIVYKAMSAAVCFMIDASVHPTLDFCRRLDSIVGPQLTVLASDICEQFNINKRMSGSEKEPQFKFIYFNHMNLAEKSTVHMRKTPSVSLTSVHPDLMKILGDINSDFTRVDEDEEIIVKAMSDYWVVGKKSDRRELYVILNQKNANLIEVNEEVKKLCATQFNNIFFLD
inactive: bafetinib -0.127 | [1] 0.007 | nilotinib 0.024 | [2] -0.022 | dasatinib -0.057 | [3] -0.098 | [4] 0.021 | [5] 0.025 | tipifarnib 0.043 | mubritinib 0.038 | [6] 0.036 | [7] -0.072 | [9] -0.077 | entinostat 0.006 | vorinostat 0.013 | citarinostat -0.011 | silmitasertib 0.039 | [10] -0.01 | [11] -0.033
active: [8] -0.33

CLINT1 (UniProt Q14677)
inactive: bafetinib -0.053 | nilotinib 0.065 | [2] -0.048 | dasatinib 0.142 | [3] -0.151 | [4] 0.047 | mubritinib -0.007 | [7] 0.001 | [8] 0.037 | [9] 0.034 | citarinostat -0.146 | silmitasertib 0.021 | [10] 0.058 | [11] 0.062

CLN5 (UniProt O75503)
active: bafetinib -0.945 | [8] -0.858
inactive: [1] 0.019 | nilotinib 0.041 | [2] -0.508 | dasatinib -0.46 | [3] 0.026 | [4] -0.119 | tipifarnib 0.002 | mubritinib -0.169 | [6] -0.133 | [7] -0.41 | entinostat 0.02 | vorinostat -0.087 | silmitasertib 0.192 | [10] -0.014

CRMP1 isoform 2 (UniProt Q14194)
Chain of UniProt Q14194 (Q14194 whole entry, looked up): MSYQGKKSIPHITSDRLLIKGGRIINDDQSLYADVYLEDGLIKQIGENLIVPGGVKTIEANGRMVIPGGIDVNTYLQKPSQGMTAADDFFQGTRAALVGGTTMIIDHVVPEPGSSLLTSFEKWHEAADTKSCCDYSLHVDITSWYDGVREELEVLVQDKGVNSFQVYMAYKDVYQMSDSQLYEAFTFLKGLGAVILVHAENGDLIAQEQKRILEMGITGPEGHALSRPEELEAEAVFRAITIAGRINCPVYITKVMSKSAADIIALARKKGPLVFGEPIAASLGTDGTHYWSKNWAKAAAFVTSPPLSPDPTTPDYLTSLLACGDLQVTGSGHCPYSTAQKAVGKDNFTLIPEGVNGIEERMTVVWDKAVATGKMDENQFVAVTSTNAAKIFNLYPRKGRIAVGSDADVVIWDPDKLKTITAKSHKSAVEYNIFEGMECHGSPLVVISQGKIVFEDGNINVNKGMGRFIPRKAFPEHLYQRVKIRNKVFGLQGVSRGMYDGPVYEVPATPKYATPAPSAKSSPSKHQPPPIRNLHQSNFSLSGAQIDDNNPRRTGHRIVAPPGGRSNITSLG
inactive: bafetinib -0.024 | [1] -0.035 | nilotinib -0.012 | [2] 0.221 | dasatinib -0.074 | [3] -0.138 | [4] 0.182 | [6] -0.121 | [7] 0 | [9] -0.099 | entinostat -0.055 | vorinostat 0.193

CDK4 (UniProt P11802)
Chain of UniProt P11802 (P11802 whole entry, looked up): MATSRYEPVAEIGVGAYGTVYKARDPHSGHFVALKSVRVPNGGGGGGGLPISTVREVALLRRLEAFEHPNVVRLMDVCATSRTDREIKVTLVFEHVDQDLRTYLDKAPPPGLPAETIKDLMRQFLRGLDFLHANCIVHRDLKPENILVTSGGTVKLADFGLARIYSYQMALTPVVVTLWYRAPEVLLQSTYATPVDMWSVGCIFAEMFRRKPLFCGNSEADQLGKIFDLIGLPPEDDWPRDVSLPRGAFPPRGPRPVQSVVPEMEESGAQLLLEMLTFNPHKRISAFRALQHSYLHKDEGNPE
inactive: bafetinib 0.022 | nilotinib -0.121 | [2] -0.042 | dasatinib -0.056 | [3] 0.031 | [4] -0.084 | [5] -0.117 | tipifarnib 0.046 | mubritinib 0.054 | [6] 0.015 | [7] -0.293 | [8] -0.074 | [9] 0.02 | entinostat -0.006 | citarinostat 0.076 | silmitasertib 0.193 | [10] 0.184 | [11] 0.005

CHST10 (UniProt O43529)
Chain of UniProt O43529 (O43529 whole entry, looked up): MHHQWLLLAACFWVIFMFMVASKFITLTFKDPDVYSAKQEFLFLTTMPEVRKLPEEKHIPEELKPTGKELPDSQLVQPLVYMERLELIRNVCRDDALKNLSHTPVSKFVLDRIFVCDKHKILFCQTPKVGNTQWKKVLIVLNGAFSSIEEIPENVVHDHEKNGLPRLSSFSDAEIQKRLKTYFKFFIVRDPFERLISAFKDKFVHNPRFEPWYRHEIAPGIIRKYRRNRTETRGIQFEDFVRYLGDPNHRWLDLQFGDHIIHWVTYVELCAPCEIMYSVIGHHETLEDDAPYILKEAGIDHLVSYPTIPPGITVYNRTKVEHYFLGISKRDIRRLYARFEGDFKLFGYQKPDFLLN
inactive: bafetinib -0.036 | [1] 0.052 | nilotinib 0.092 | [2] -0.081 | [3] 0.104 | [4] 0.071 | [5] -0.09 | tipifarnib 0.05 | mubritinib 0.064 | [6] 0.059 | [7] 0.023 | [8] -0.142 | entinostat 0.048 | vorinostat 0.015 | silmitasertib -0.059 | [10] -0.032

CLN3 (UniProt Q13286)
inactive: bafetinib -0.099 | nilotinib -0.016 | [2] 0.002 | dasatinib 0.064 | [3] -0.02 | [4] -0.049 | [5] 0.028 | tipifarnib 0.1 | mubritinib 0.09 | [8] -0.112 | [9] -0.124 | citarinostat 0.042 | silmitasertib 0.025 | [10] 0.072 | [11] -0.033

CASP8 isoform 9 (UniProt Q14790)
Chain of UniProt Q14790 (Q14790 whole entry, looked up): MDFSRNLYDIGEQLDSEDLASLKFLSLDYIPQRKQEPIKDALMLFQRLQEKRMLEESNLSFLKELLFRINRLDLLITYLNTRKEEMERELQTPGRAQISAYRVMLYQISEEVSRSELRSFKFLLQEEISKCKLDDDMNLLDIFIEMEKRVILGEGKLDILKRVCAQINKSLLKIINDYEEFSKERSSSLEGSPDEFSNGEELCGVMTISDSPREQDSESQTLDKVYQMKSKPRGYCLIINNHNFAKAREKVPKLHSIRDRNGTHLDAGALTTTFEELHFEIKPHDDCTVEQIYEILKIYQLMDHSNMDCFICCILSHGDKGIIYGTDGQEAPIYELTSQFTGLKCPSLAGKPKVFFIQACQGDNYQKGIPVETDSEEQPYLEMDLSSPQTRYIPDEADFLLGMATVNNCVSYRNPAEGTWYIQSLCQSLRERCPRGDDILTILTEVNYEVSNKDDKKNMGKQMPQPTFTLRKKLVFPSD
inactive: bafetinib 0.072 | [1] 0.093 | nilotinib -0.183 | [2] 0.018 | dasatinib -0.039 | [3] 0.069 | [5] -0.066 | tipifarnib -0.094 | mubritinib -0.095 | [6] -0.06 | [7] -0.051 | [8] -0.186 | [9] -0.151 | entinostat -0.119 | vorinostat -0.021 | citarinostat -0.048 | silmitasertib 0.12 | [10] 0.008 | [11] 0.009

CCNDBP1 (UniProt O95273)
inactive: bafetinib 0.059 | [1] -0.017 | nilotinib -0.19 | [2] 0.028 | dasatinib 0.023 | [3] 0.21 | [4] -0.055 | [5] -0.197 | mubritinib -0.045 | [6] 0.046 | [7] -0.027 | [8] -0.091 | [9] 0.069 | entinostat -0.036 | vorinostat -0.069 | citarinostat 0.05 | silmitasertib 0.087 | [11] -0.084

CCDC82 (UniProt Q8N4S0)
inactive: bafetinib -0.091 | nilotinib 0.018 | [2] -0.017 | dasatinib 0.015 | [3] -0.043 | [4] -0.132 | [5] -0.021 | tipifarnib 0.01 | mubritinib 0.087 | [7] -0.083 | [8] -0.146 | [9] -0.063 | citarinostat 0.023 | silmitasertib 0.047 | [10] -0.169 | [11] 0.046

CDK17 isoform 2 (UniProt Q00537)
Chain of UniProt Q00537 (Q00537 whole entry, looked up): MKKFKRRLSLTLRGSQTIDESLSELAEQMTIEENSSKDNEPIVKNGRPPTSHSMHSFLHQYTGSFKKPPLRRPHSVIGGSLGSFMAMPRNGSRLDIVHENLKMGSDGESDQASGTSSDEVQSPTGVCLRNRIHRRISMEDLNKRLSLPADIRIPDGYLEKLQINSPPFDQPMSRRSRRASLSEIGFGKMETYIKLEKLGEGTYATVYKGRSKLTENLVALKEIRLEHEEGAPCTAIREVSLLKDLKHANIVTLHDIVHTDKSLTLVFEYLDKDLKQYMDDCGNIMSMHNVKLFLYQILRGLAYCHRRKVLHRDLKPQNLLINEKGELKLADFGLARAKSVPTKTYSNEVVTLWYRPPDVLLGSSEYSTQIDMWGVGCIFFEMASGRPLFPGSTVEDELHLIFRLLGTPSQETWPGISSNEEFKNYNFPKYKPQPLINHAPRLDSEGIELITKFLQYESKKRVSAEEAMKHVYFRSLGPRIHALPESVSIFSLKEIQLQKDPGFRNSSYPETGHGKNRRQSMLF
inactive: bafetinib 0.117 | [1] 0.039 | dasatinib -0.171 | [4] -0.07 | tipifarnib 0.037 | mubritinib -0.04 | [6] -0.066 | [7] -0.258 | [8] -0.04 | [9] -0.074 | entinostat 0.035 | vorinostat -0.114 | citarinostat -0.245 | silmitasertib 0.088 | [10] 0.321 | [11] -0.083
